Measured values published in PubChem BioAssay (NCI).
Compounds without any hit were thinned out: in the full panel of roughly 83,000, 20% have a hit.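 A percent growth of 40 corresponds to 60% growth inhibition; 0 means no net growth; -100 means all cells died. Active threshold: below 10.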 Unmarked numbers belong to inactive results. Active and inactive are the calls of the source.

Key:
Assay in all cases: NCI-60 one-dose screen, 48 h (100 = growth as untreated, 0 = no growth, -100 = all killed)
Conditions in all cases: 10 µM unless noted
SR leukemia = test system: SR leukemia
OVCAR-8 ovarian = test system: OVCAR-8 ovarian
OVCAR-5 ovarian = test system: OVCAR-5 ovarian
OVCAR-4 ovarian = test system: OVCAR-4 ovarian
SK-OV-3 ovarian = test system: SK-OV-3 ovarian
IGROV1 ovarian = test system: IGROV1 ovarian
HS 578T breast = test system: HS 578T breast
NCI/ADR-RES ovarian = test system: NCI/ADR-RES ovarian
OVCAR-3 ovarian = test system: OVCAR-3 ovarian
RPMI-8226 leukemia = test system: RPMI-8226 leukemia

SMILES	growth (SR leukemia)	growth (OVCAR-8 ovarian)	growth (OVCAR-5 ovarian)	growth (OVCAR-4 ovarian)	growth (SK-OV-3 ovarian)	growth (IGROV1 ovarian)	growth (HS 578T breast)	growth (NCI/ADR-RES ovarian)	growth (OVCAR-3 ovarian)	growth (RPMI-8226 leukemia)
Cc1nn(-c2ccc(Cl)cc2)c(C)c1N=Nc1ccc2oc(=O)ccc2c1	67.1%	56.9%	104%	34.4%	114%	80.9%	75.9%	69.5%	–	–
CN(c1ccc(Cl)cc1)S(=O)(=O)c1ccc(-c2cnc(C3CC3)o2)cc1	8.67% (active)	30.7%	38.3%	–	84.1%	28.8%	49.3%	13.6%	9.18% (active)	–
O=C1C[C@@H](c2ccccc2)Oc2c(Cc3ccccc3O)c(O)c(Cc3cc(Cc4cc(Cc5ccccc5O)ccc4O)ccc3O)c(O)c21	99.5%	97.2%	107%	99.6%	103%	82.6%	85.4%	106%	96.4%	–
O=C(CN1CCN(c2cc(=O)n(-c3ccccc3)c3ccccc23)CC1)Nc1ccc([N+](=O)[O-])cc1	88.6%	91.3%	98.7%	65.9%	99.3%	84.3%	89.9%	91.1%	90.9%	–
Cc1cc(F)cc(NS(=O)(=O)c2ccc(-c3cnc(C4CC4)o3)cc2)c1	27.5%	35.8%	43%	49.6%	58.2%	32.4%	34.1%	6.6% (active)	–	–
COc1ccc(C2C(C#N)=C(N)Oc3c2sc2ccc(C)cc32)cc1 (stereo not drawn)	25.7%	56%	51.4%	63%	41.2%	39.8%	3.28% (active)	23.6%	–	–
C#C[C@]1(O)CC[C@H]2[C@@H]3CC=C4c5sc(Nc6ccc(OC)nc6)nc5CC[C@]4(C)[C@H]3CC[C@@]21C	7.7% (active)	27.7%	83.9%	76.1%	44.4%	29.7%	3.53% (active)	59%	–	–
Cc1ccc(/C=C/CC(=O)Nc2ccc(C(=O)Nc3ccc(F)cc3N)nc2)cn1	31.4%	29.1%	38.5%	43.9%	–	43.9%	35.6%	53.6%	59%	–
O=S(=O)(Nc1cc(Cl)cc(Cl)c1)c1ccc(-c2cnc(C3CC3)o2)cc1	29.5%	47%	45.6%	–	70.2%	40.7%	36.7%	18.8%	17.2%	–
CCC(=O)Nc1cc(Nc2cc(NC3CC3)n3ncc(C#N)c3n2)ccc1C	24.5%	43.4%	18.4%	–	21.6%	6.78% (active)	-17.4% (active)	44.2%	–	–
CCCCCCNC(=O)Oc1ccc(/C(=C(/C)c2ccc(Cl)cc2)c2ccc(OCCN3CCCC3)cc2)cc1	–	56.8%	67.8%	54.6%	78.8%	32.6%	61.1%	50.4%	23.4%	-35.8% (active)
CCOC(=O)Nc1ccc(-c2nc(-c3cccc(O)c3)c(-c3ccnc(Br)c3)[nH]2)cc1	9.74% (active)	10.7%	85%	–	41.2%	33%	-2.07% (active)	63.5%	14.6%	–
N#Cc1c(-c2cccs2)cc(-c2cnccn2)nc1SCC(=O)NNC(=S)Nc1ccc(F)cc1	85.1%	104%	109%	–	121%	106%	109%	106%	122%	–
COc1ccccc1N1CCN(C2=NN=C(c3cccc(Cl)c3)c3ccccc3C2)CC1	-15.3% (active)	13%	40.4%	38.6%	13.7%	21.4%	18.9%	10.7%	–	–
CCOC(=O)/C=c1\sc2n(c1=O)C1C(NN=2)N(CC)C(=O)N1CC (stereo not drawn)	–	84.2%	84.8%	91.2%	89.2%	59.6%	61.5%	53.1%	14.8%	64.6%
